56 compounds from PubChem BioAssay AID686964 (The Scripps Research Institute Molecular Screening Center, 2013) can be followed below.

Values joined by “and” are separate entries in the source; they are usually repeats but may differ in a detail not shown here. Equal entries are not always repeated. Out of some 370,000 compounds screened, about 1,100 (0.3%) were called active. Rule as the data show it: active = inhibition above about 13%; inactive = the rest. For the sample, actives were picked, then their nearest neighbours and some compounds at random.

In the experiment the target is Methyl-CpG-binding domain protein 2 (Homo sapiens) (UniProt Q9UBB5). Kind of experiment: MBD2-DBD methyl-oligonucleotide interaction blockers – biochemical, TR-FRET, DNA-binding domain, human, primary screen (AID 686964). The note with it: MBD2 binding to methylated oligonucleotide, at 4.4 µM, active compounds read high.
Methyl-CpG-binding domain protein 2 (Homo sapiens), sequence (Q9UBB5 whole entry, looked up, the tested form may be a part): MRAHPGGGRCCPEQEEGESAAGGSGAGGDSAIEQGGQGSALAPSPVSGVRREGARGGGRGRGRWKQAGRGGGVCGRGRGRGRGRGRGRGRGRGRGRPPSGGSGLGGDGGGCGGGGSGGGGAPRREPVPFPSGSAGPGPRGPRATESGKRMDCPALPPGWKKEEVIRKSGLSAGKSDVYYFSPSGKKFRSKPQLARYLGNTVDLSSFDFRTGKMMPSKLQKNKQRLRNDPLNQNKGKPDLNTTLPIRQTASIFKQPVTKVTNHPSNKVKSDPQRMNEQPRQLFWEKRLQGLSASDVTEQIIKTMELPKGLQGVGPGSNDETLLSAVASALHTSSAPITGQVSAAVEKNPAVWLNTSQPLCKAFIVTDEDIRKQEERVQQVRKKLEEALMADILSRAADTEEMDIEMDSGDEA
Turning to `CCOc1nc(OCC)nc(-n2cc(-c3ccccc3)nn2)n1`, the inhibition was -0.3% (inactive).
For `CCn1cc(C(=O)N2CC(C)CC(C)C2)c(=O)c2cc(S(=O)(=O)N3CCCC3)ccc21` (stereo unspecified) the value was -7.45% (inactive); for `CCCn1c(SCC(=O)Nc2c(C)cccc2C)nnc1C(C)C`, 6.66% (inactive); for `C=CC1=C(C(=O)O)N2C(=O)[C@@H](NC(=O)/C(=N/OCC(=O)O)c3csc(N)n3)[C@H]2SC1`, 73.1% (active).
The same measure for `Cc1cc(NCCc2c[nH]c3ccccc23)ccc1Oc1cccnc1`: -2.55% (inactive).
`CC1CCCCC1NC(=O)c1cn(C)c2ccc(S(=O)(=O)N3CCOCC3)cc2c1=O` (stereo unspecified): the inhibition was 0.43% (inactive).
For `CCOC(=O)C1CCN(C(=O)C(C)(C)NC(=O)Nc2ccc(F)c(F)c2)CC1` the value was -0.53% (inactive); for `CCCC[C@H](C(=O)N(CC)c1ccccc1)[C@@H](O)c1ccc2ccccc2c1`, -3.72% (inactive).
The same measure for `CC(C)(C)NC(=O)COC(=O)c1cc(Cl)ccc1[N+](=O)[O-]`: -1.21% (inactive); for `Cc1ccc(C(=O)NNC(=O)c2ccncc2)cc1S(=O)(=O)N1CCCCC1`: -3.54% (inactive).
For `COC(=O)c1cn(C)c2ccc(S(=O)(=O)N3CC(C)CC(C)C3)cc2c1=O` (stereo unspecified) the value was 21.1% (active).
On to `CCOC(=O)c1ccn(-c2nc(-c3ccco3)cc(C(F)(F)F)n2)n1`, for which the inhibition is 1.89% (inactive).
For `CCc1ccccc1NC(=O)CSc1nnc(-c2cccs2)o1` the value was 2.5% (inactive); for `CCc1noc(C)c1C(=O)N1CCN(S(=O)(=O)c2cccc(C(F)(F)F)c2)CC1`, -5.25% (inactive); for `Cc1cc(C)c(S(=O)(=O)NCC2CCC(C(=O)NCc3ccc4c(c3)OCO4)CC2)c(C)c1` (stereo unspecified), 1.75% (inactive).
As for `O=C(NCc1cccs1)C1CCN(S(=O)(=O)c2ccccc2[N+](=O)[O-])CC1`, the inhibition is 0.44% (inactive).
On to `COC(=O)c1ccc2nc(-c3ccc(F)cc3)c(Cc3ccc(C)cc3)n2c1`, for which the inhibition was 3.12% (inactive).
As for `O=C(CSc1nc2ccccc2nc1N1CCCCC1)N1CCN(S(=O)(=O)c2cccc([N+](=O)[O-])c2)CC1`, the inhibition is -6.32% (inactive).
For `C=CS(=O)(=O)N(Cc1nnn(Cc2ccccc2)c1Br)[C@H](C(=O)OC)C(C)C` the value was -4.08% (inactive); for `CCOc1cc(NC(=O)c2ccccc2C(=O)O)c(OCC)cc1NC(=O)c1ccccc1F`, 0.6% (inactive).
The same measure for `CCOc1cc(-c2noc(CCCC(=O)NC3CCCCC3)n2)ccc1OC`: 20.2% (active); for `CNC(=O)Nc1cc(C(C)(C)C)no1`: 3.32% (inactive); for `COc1cccc(/C=C2\CC3(OC(C)=O)CCCN2C3)c1` (stereo unspecified): 1.18% (inactive).
Take `Cc1cc(C)c2nc3nc(C)cc(C)c3c(N)c2c1`: the inhibition is 19.4% (active).
For `CCOC(=O)C1CCCN(C(=O)c2ccc(N(C)C)cc2)CC1` (stereo unspecified) the value was 7.99% (inactive); for `Cc1cc(C)c2nc(-c3cccnc3)cc(C(=O)Nc3ccc(S(=O)(=O)Nc4onc(C)c4C)cc3)c2c1`, -1.74% (inactive).
For `COc1nc(N(C)C)nc(N2CC(=O)N(CCNS(=O)(=O)c3ccc(C)cc3)C2=N)n1` the value was 15.6% (active).
The same measure for `CCOC(=O)c1c(C)[nH]c(C(=O)NCCN2CCOCC2)c1C`: 4.74% (inactive); for `CCCCC(=O)N[C@@H]1CC[C@@]23CCCN2C(=O)CCC[C@H]3[C@H]1C`: -0.72% (inactive); for `O=C1CC(c2ccc3c(c2)OCO3)N=C2N(CC3CC3)C/C(=C/c3ccccc3)N12` (stereo unspecified): -1.23% (inactive).
On to `C=C1c2c(Cl)ccc(O)c2C(O)=C2C(=O)[C@]3(O)C(O)=C(C(N)=O)C(=O)[C@@H](N(C)C)[C@@H]3[C@@H](O)C12` (stereo partly specified), for which the inhibition was 27.8% (active).
The same measure for `O=C1CCC2(CCC(c3ccc(Cl)cc3)CC2)N1CCO` (stereo unspecified): -0.8% (inactive).
The same measure for `CNC(=O)C[C@H]1C(=O)N(c2ccc(OC)cc2)C[C@@H]1Cc1ccccc1`: 13.2% (active); for `COC(=O)c1ccc(SCc2ccccc2)nc1`: -4.53% (inactive); for `CC(=O)Nc1cccc(C(=O)OCN2C(=O)c3ccccc3C2=O)c1`: 6.26% (inactive).
The same measure for `CC(C)CC(COCc1ccc(Cl)cc1)N1CCN(C(=O)c2ccc(C(F)(F)F)cc2)CCC1=O` (stereo unspecified): 4.33% (inactive).
On to `COc1ccc(S(=O)(=O)N2CCOCC2)cc1NC(=O)c1ccc(OCC(C)C)c(OC)c1`, for which the inhibition is 0.42% (inactive).
In the case of `CC(OC(=O)c1ccc(S(=O)(=O)N2CCOCC2)cc1)c1ccccc1` (stereo unspecified), the inhibition is 5.42% (inactive).
The same measure for `C=CCN(C(=O)[C@@H](CCCC)[C@@H](O)c1ccc(Cl)cc1)c1ccccc1`: 15.9% (active); for `CCC(=O)Nc1ccc2c(c1)C(=O)N(C)[C@@H]1CC[C@@H](CC(=O)NCCc3ccccc3)O[C@H]1CO2`: -1.77% (inactive).
The same measure for `COC(=O)Cc1ccc(OC2(C)CCN(Cc3ccc4c(c3)OCCO4)C2)cc1` (stereo unspecified): 5.04% (inactive); for `CCCNc1ncnc2sc(C)c(C)c12`: 1.28% (inactive).
The same measure for `Cc1nc(CNc2ncnc3ccc(-c4ccc5c(c4)OCO5)cc23)cs1`: -2.98% (inactive); for `COc1ccc(CNC(=O)C2CCC(CNc3c(N4CCOCC4)c(=O)c3=O)CC2)cc1` (stereo unspecified): -0.13% (inactive) and -5.05% (inactive).
Consider `COC(=O)[C@]12C[C@H](CC(=O)NCc3ccccc3)C(=O)N(CCc3ccc(OC)c(OC)c3)C1=C[C@H](C(C)(C)C)O[C@@H]2C`, for which the inhibition was 1.88% (inactive).
For `COC(=O)[C@]12C[C@H](CC(=O)NCCC(C)C)C(=O)N(CCc3ccc(OC)c(OC)c3)C1=C[C@H](C(C)(C)C)O[C@@H]2C` the value was 19.2% (active).
The same measure for `CCOc1ccc(N(CC(=O)NCCOc2ccccc2OC)S(=O)(=O)c2ccccc2)cc1`: 15.1% (active); for `CCOc1ccc(S(=O)(=O)N2CCC(C(=O)NCc3ccccn3)CC2)cc1Cl`: -0.81% (inactive); for `CN(C)Cc1cn(-c2ccc(-c3noc4c3C(=O)N(CC(=O)N3CCOCC3)CC4)cc2)nn1`: -2.86% (inactive).
As to `CC(C)C(C#CC1CC1)N(Cc1ccc2c(c1)OCO2)C(N)=NC(=O)/C=C/c1cccc(C(F)(F)F)c1` (stereo unspecified), the inhibition is -0.7% (inactive).
The same measure for `N#Cc1ccccc1OC[C@@H](O)CN1CCC(C(O)(c2ccccc2)c2ccccc2)CC1`: 0.72% (inactive); for `Cc1c(NS(=O)(=O)c2cccc(C(=O)Nc3ccc(SC(F)F)cc3)c2)c(=O)n(-c2ccccc2)n1C`: 7.59% (inactive).
The same measure for `CN(C)[C@@H]1C(=O)C(C(N)=O)=C(O)[C@@]2(O)C(=O)C3=C(O)c4c(O)ccc(Cl)c4[C@@H](O)[C@H]3C[C@@H]12`: 17.8% (active).
The same measure for `Cc1cc(C)c(S(=O)(=O)Nc2c(C)n(C)n(-c3ccccc3)c2=O)cc1[N+](=O)[O-]`: -5.79% (inactive); for `CC(CCN1CCC(C(O)(c2ccccc2)c2ccccc2)CC1)Oc1ccc([N+](=O)[O-])cc1Cl` (stereo unspecified): 1.05% (inactive).
Regarding `COc1ccc(CCNC(=O)CN(c2ccccc2)S(=O)(=O)c2ccccc2)cc1`, the inhibition was 2% (inactive).
